Pf growth 48h = P. falciparum growth inhibition at 48 hours (one generation); P. falciparum luciferase growth in erythrocytes, 48 h; Potency, µM (series often up to 28.7 µM), without a hit: at the top dose activity change, negative = inhibition, hits mostly inhibitors; 310,000 tested, 5.9% active; note: potency is the fitted concentration of half-maximal effect; % is set by controls: 0 for no effect and ±100 for the full control effect
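Cell-based growth assay: transgenic P. falciparum expressing firefly luciferase, cultured in red cells within RPMI 1640 containing 0.5% w/v Albumax, 24 mM bicarbonate and gentamycin. A drop in luciferase activity indicates inhibition.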
NS1 function inh = inhibitors of influenza NS1 protein function; Potency, µM (highest dose often 46.1 µM), without a hit: at the highest dose activity, positive = more growth; AID 2326; 270,000 tested, 0.4% active; calls by dose curve; note: potency is the fitted concentration of half-maximal effect; actives are rising curves; nearly all actives have a fitted effect of over 50% in size
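In this qHTS, NS1 from influenza A is expressed in budding yeast, where it slows growth. Cells are switched from glucose to 2% galactose medium (pH 6.0, -URA), treated with compound, and growth recovery is read at OD600.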
Pf growth 96h = P. falciparum growth inhibition at 96 hour, primary screen for plastid delayed-death inhibitors; P. falciparum luciferase reporter growth, 96 h; Potency, µM (titrated, usually from 28.7 µM), without a hit: at the top dose activity change, negative = inhibition, actives largely listed as inhibitors; 320,000 tested, 6.9% active; note: potency is the fitted concentration of half-maximal effect; % is set by controls: 0 for no effect and ±100 for the full control effect
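Cell-based qHTS: luciferase-tagged P. falciparum in erythrocytes (2% hematocrit, 0.05% parasitemia final) incubated with compounds for 96 hours, 37 C, 5% CO2; luciferase detection reagent then added and luminescence measured.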
Cycloheximide cs = affects cycloheximide protein synthesis inhibition readout, counter-screen; cell reporter, cycloheximide protein synthesis inhibition counterscreen; max response, %; 300,000 tested, 12% active; in the data active = max response mostly above about 13%, no sharp cut-off; inactive = mostly below about 14%; note: read at 38.3 µM for the half of the compounds with a filed dose; 0% is about no effect
Sm TGR block = S. mansoni TGR enzyme inhibition. purified TGR, DTNB reduction, TNB absorbance 405 nm. Potency, µM (titrated, usually from 114 µM), for inactives: top-dose activity change, negative = inhibition, most hits filed as inhibitors. Q962Y6. 360,000 tested, 3% active; note: potency is the fitted concentration of half-maximal effect; % is set by controls: 0 for no effect and ±100 for the full control effect; nearly all actives have a fitted effect of over 60% in size
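First, TGR (20 nM dispensed) and NADPH were mixed with compound. Second, a 15 min room-temperature incubation followed. Third, further NADPH and then DTNB were added to start the reaction. Finally, TNB absorbance was monitored kinetically.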
Shiga toxin inh = inhibitors of Shiga toxin in Vero cells; Vero cells, Shiga toxin protein synthesis inhibition reporter; inhibition, % at 38.7 µM; 290,000 tested, 9.2% active; AID 2315; in the data active = inhibition mostly above about 28%, no sharp cut-off; inactive = mostly below about 43%; note: 0% is about no effect
Numbers without * were called inactive; ? = inconclusive; . = not tested or not shown; + = active, no number; [ ] = dose if it differs, or a comment. An excerpt weighted towards active compounds, which were near 21% of everything screened. Unless noted, calls come from the whole dose curve; as a rule, active = well fitted curve in the direction sought with a large enough effect; inconclusive = small, poorly fitted or top-dose-only effect, or another doubt; inactive = no such curve, though single readings can be large; an effect the other way counts as inactive or inconclusive.

SMILES | Pf growth 48h | NS1 function inh | Pf growth 96h | Cycloheximide cs | Sm TGR block | Shiga toxin inh
CCCN(CC#CC(O)(c1ccccc1)c1cccnc1)CCC (centres undefined) | -13% | -10% | 0% | -1 | 15% | 22
COc1cccc(C(=O)NCc2nc(-c3ccccc3)no2)c1OC | . | . | . | . | 1% | .
COc1cc(C(=O)NC(C)Cc2ccccn2)ccc1OC1CCN(C(C)=O)CC1 (centres undefined) | -17% | 3% | 40% | 7 | 8% | -3
NS(=O)(=O)c1ccc(CCNC(=O)Cn2c(-c3cccs3)cc3ccccc32)cc1 | . | . | . | . | 0% | .
O=C(c1ccc(F)c(S(=O)(=O)N2CCOCC2)c1)N1CCN(c2ccc(F)cc2)CC1 | ? | . | 6.6µM* | . | -8% | .
Cc1ccc(F)cc1NCC(=O)Nc1ccc(Br)cc1 | 59% | -27% | 115% | 31* | 3% | 58*
O=C(COc1cccc2c1CCN(Cc1ccccc1F)C2=O)N1CCOCC1 | 1% | -4% | -41%[1.15 µM] | -3 | 5% | 14
O=c1c2ccccc2nc(-c2ccco2)n1/N=C/c1ccco1 | 51% | -12% | . | 16* | -6% | 55
CSC1=NCCN1C(=O)C12CC3CC(CC(C3)C1)C2 | 9.3µM* | . | ? | -1 | -7% | -10
Cc1ccc(CN(C(=O)COc2cc(C)c(Cl)c(C)c2)c2ccccn2)o1 | . | . | . | . | -16% | .
Cc1ccc(C)c(NC(=O)C2CCN(S(=O)(=O)c3ccc4c(c3)NC(=O)CO4)CC2)c1 | -30% | -1% | 20% | 13 | 19% | -12
Cc1ccc(C)c(N2CCN(C(=O)C34CC5CC(C3)CC(n3nnc(C)n3)(C5)C4)CC2)c1 | 10µM* | 1% | ? | 1 | -1% | 12
COc1cc(CNCCc2ccccc2F)ccc1OCC(=O)N1CCCCC1 | -27% | . | 13µM* | -3 | ? | 1
C=C(C)c1cccc(C(C)(C)NC(=O)Nc2nnc(C(C)C)s2)c1 | 27% | 2% | 12µM* | 1 | -4% | -1
C=CCn1c(NCc2ccc(OC)cc2O)nc2ccccc21 | ? | 0% | 2.9µM* | 33* | -6% | 23*
CCOC(=O)c1[nH]c(C)c(C(=O)Nc2ccc(C)c(C)c2)c1C | . | -6% | 5.9µM* | 15* | -2% | 13
Cc1ccc(-n2ncc3c(NCc4ccccc4)ncnc32)cc1 | 171% | 17% | 239% | 111* | -9% | 103*
CCCc1c(C(=O)Nc2ccc(F)cc2C)cnn1-c1ccccc1 | -2% | -40% | 5% | 6 | 6% | -6
CC(C)Nc1nc(-c2ccccn2)nc(-c2ccccc2)c1C#N | -1% | . | ? | -1 | -2% | 1
Oc1cc(-c2ccc(N3CCCCC3)nc2)cc2cccnc12 | 4.1µM* | . | 2.9µM* | . | -12% | .
O=C(COc1cccc2c1CCN(Cc1ccccc1F)C2=O)N1CCCCC1 | ? | . | ? | 1 | 89µM* | 14
Cc1sc(N2C(=O)C3C4C=CC(C4)C3C2=O)c(C#N)c1C (centres undefined) | 11% | 8% | -1% | 4 | 7% | -9
COc1ccccc1CNS(=O)(=O)c1ccc(-n2cnnn2)c(OC)c1 | 6% | 6% | 9.3µM* | -6 | -1% | -3
O=C1CC(C(=O)O)(c2ccccc2)c2cccc(F)c21 (centres undefined) | 13% | 4% | 1% | 7 | -25% | -7
C/C(=N\NC(=O)c1ccc(Cn2cc([N+](=O)[O-])cn2)o1)c1cccc(NC(=O)c2cccnc2)c1 | -27% | 10% | 4.1µM* | -3 | 1% | 33
SMILES | Pf growth 48h | NS1 function inh | Pf growth 96h | Cycloheximide cs | Sm TGR block | Shiga toxin inh
CN(CC(=O)NCc1cccnc1)S(=O)(=O)c1ccc(F)cc1 | 7% | -9% | ? | -2 | 11% | -3
CCN(CC)S(=O)(=O)c1ccc(N2CCOCC2)c(NC(=O)c2ccc3ccccc3c2)c1 | ? | 4% | 12µM* | -4 | -6% | 14
CC(=O)c1cc2c(cc1NS(=O)(=O)c1ccc(F)cc1)OCO2 | -15% | 0% | 7% | -3 | 2% | 0
COc1ccc(C2c3c(ccc4ccccc34)Oc3ncn4nc(Cc5ccccc5)nc4c32)cc1OC (centres undefined) | 1.7µM* | 0% | 1.5µM* | -1 | -4% | -11
CCc1cccc(NC(=O)CCNS(=O)(=O)c2ccc3c(c2)CCN3C(C)=O)c1 | . | . | . | . | -4% | .
Cc1ccc(C)c(N2CCN(C(=O)c3cc(C)nc4c3c(C)nn4-c3cccc(F)c3)CC2)c1 | . | . | . | . | 12% | .
Cc1cccc(NC(=S)N(CCCN2CCOCC2)C(C)c2cc3ccccc3o2)c1C (centres undefined) | -30% | . | 69% | 9 | -1% | -5
Cc1ccc2nc(-c3ccccc3)cc(C(=O)NCCCn3ccnc3)c2c1 | 13µM* | -25% | ? | -1 | 0% | -3
COc1cccc(NC(=O)/C=C/c2ccccc2[N+](=O)[O-])c1 | 168% | -41% | ? | 61* | 2% | 74*
O=C(c1ccc(F)c([N+](=O)[O-])c1)N1CC2CC(C1)c1cccc(=O)n1C2 (centres undefined) | -14% | 5% | -6% | 44* | ? | 105*
COc1ccc(C2C(C#N)=C(N)N(N(C)C)C3=C2C(=O)CC(C)(C)C3)cc1OC (centres undefined) | ? | 0% | ? | -4 | 4% | 10
CCOc1ccccc1OCC(=O)Nc1cc(S(=O)(=O)N2CCCCC2)ccc1OC | ? | . | 2% | . | -3% | .
Clc1ccccc1Cc1noc(CN2CCN(c3cnccn3)CC2)n1 | ? | -5% | ? | 13* | -14% | 34
Cc1nn(-c2ccccc2)nc1C(=O)OCC(=O)N1CCC(C)CC1 | 1% | . | -5% | . | -8% | .
Cc1ccc2c(c1)C(c1ccncc1)=NNC(c1ccccc1)=N2 | -19% | -1% | ? | 50* | 17% | 103*
O=C(NNC(=S)Nc1ccc(Cl)cc1Cl)c1ccncc1 | 24% | 12% | 4.1µM* | 14* | 5% | 31
COc1cc(NC(=O)C(=O)Nc2ccc3nc4n(c(=O)c3c2)CCCCC4)cc(OC)c1OC | 7% | 6% | 0% | 2 | 10% | -10
NC(=O)C1CCN(c2nc(-c3ccccc3)cs2)CC1 | 16% | . | ? | . | . | .
O=C1OCCC1Sc1nnc(-c2ccc(Br)cc2)o1 (centres undefined) | 48% | 0% | . | -4 | -8% | -5
O=C1c2ccccc2-c2n[nH]c3cccc1c23 | -4% | 0% | ? | . | . | .
CCOc1nc(-c2ccccc2)ccc1-c1noc(-c2cccnc2)n1 | . | -1% | . | . | . | .
COc1cc2c(cc1OC)C(C(C(=O)N(CCc1ccc(OC)c(OC)c1OC)CCc1ccc(OC)c(OC)c1OC)c1ccccc1)=NCC2 (centres undefined) | 1.3µM* | . | 1.5µM* | 11 | . | 18
